D2 antag: D2 dopamine receptor (human) antagonism | HEK293 TREx D2 cells, calcium flux, dopamine EC80 | inhibition, % at 10 µM | hit rate 2% among 340,000 | AID 485344; in the data active means inhibition above about 30%; inactive means below that, where a call was filed; further: 0% is about no effect
Target sequence (P14416 whole entry, looked up): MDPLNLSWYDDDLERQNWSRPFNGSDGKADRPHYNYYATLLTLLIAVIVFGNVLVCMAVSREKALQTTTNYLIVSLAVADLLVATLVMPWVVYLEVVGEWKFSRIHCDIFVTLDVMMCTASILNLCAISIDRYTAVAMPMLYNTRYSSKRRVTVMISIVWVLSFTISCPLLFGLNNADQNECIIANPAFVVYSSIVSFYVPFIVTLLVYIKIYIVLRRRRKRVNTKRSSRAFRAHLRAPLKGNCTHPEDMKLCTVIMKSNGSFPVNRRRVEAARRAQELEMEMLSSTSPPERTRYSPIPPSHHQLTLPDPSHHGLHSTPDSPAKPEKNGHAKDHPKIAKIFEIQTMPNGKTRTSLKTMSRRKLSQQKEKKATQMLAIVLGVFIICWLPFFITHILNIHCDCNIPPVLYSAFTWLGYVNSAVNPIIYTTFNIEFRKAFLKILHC
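HEK293 T-REx D2 cells, tet-induced, calcium dye no-wash. Cpd pintool add, 180 s kinetic, then EC80 DA, 180 s kinetic. Ca flux read.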
D2 PAM-1: D2 dopamine receptor (human) potentiation. hit rate 0.34% among 340,000. potentiation, % at 10 µM. HEK293 T-REx D2, calcium flux, EC20 dopamine potentiation. P14416;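 active means potentiation over 3 SD above the plate norm, cut at about 30% in these data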; further: 0% is about no effect
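Tetracycline-induced HEK293 T-REx cells force-coupled to calcium signalling expressed D2; compounds were pin-added after a 10 s baseline, read kinetically 180 s, then an EC20 dopamine challenge followed with a further 180 s calcium read.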
D2 ag-1: D2 dopamine receptor (human) agonism. P14416. HEK293 T-REx D2 cells, calcium flux agonist mode. activation, % at 2 µM. hit rate 0.53% among 340,000;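 active means activation over 3 SD above normal in the single-dose calcium agonist read, cut at about 30% in these data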; further: 0% is about no effect
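In this primary screen, compounds producing a positive calcium signal within 180 s of addition to tetracycline-induced, force-coupled HEK293 Trex D2 cells are flagged; cells are dye-loaded with a no-wash calcium kit beforehand.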
D2 PAM-2: positive allosteric modulators of human D2 dopamine receptor. P14416. DiscoveRx D2 beta-arrestin cells, luminescence, 90 min; 100% = 57 uM dopamine signal. potentiation, % (test concentration not listed). hit rate 0.23% among 360,000; in the data active means potentiation above about 50%; inconclusive means mostly about 30% to 49%
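D2 cells co-treated with compound plus 50 nM dopamine (EC20) for 90 min at 37 deg C to detect potentiation. Beta-arrestin recruitment was read as enzyme-fragment luminescence after 1 h at ambient temperature. Full response was set by 57 uM dopamine.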
D2 ag-2: agonists of human D2 dopamine receptor (beta-arrestin); activation, % (concentration not given with the values); P14416; hit rate 0.084% among 360,000; AID 624465; DiscoveRx PathHunter D2 beta-arrestin, luminescence, 90 min; 100% = 57 uM dopamine signal; in the data active means activation above about 40%; inconclusive means between about 15% and that limit
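DiscoveRx PathHunter D2 beta-arrestin cells (2,100/well) attached overnight, then compound-stimulated 90 min at 37 C in HBSS/10 mM HEPES/0.1% Tween-20 buffer; beta-galactosidase complementation read by luminescence after 1 h at ambient temperature. Dopamine 57 uM final (EC100) as control.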
Active calls of the source: *; u = inconclusive; x = no result given. A selection: hits, their analogues and other compounds. The true share with any hit is near 2.4%.

SMILES	D2 antag	D2 PAM-1	D2 ag-1	D2 PAM-2	D2 ag-2
CC(NS(=O)(=O)c1ccc(OCC(=O)N2CCOCC2)cc1)c1ccccc1 (configuration not stated)	31*	8	0	10	-1
OC(COc1ccc2cc(Br)ccc2c1)CN1CCN(c2ccccn2)CC1 (configuration not stated)	-4	26	-2	u	41*
N#CCCN1CCN(S(=O)(=O)c2cc(Cl)ccc2Cl)CC1	4	37*	0	0	0
Cc1nc(-c2ccc(F)cc2)c(CC(=O)N2CCN(S(=O)(=O)c3cccc([N+](=O)[O-])c3)CC2)s1	34*	-5	0	29	u
CCCCN1C(=O)C2C(C(=O)Nc3cccc(OC)c3)C3C=CC2(O3)C1C(=O)NC1CCCCC1C (configuration not stated)	36*	3	0	-14	0
CCOc1ccccc1NC(=O)CSc1nnc(CC)c(CC)n1	x	-10	-1	x	x
CC(c1n[nH]c(=S)n1-c1ccccc1)N1CCCCC1 (configuration not stated)	71*	-7	1	2	2
Cc1cccc(NC(=S)N2CCC(NC(=O)c3cccc(F)c3)CC2)c1	10	-3	5	0	-2
COc1ccc(OC)c(NC(=O)c2cc3c(n(-c4ccc(Cl)cc4)c2=O)CC(C)(C)CC3=O)c1	x	-3	1	x	x
CCOC(=O)N1CCN(C(=O)c2ccc3ccccc3c2)CC1	-1	-4	0	3	-4
Cc1ccc(S(=O)(=O)N2CCN(C(=O)CCC(=O)NCc3ccc(F)cc3)CC2)cc1	-14	2	1	-5	-1
CCn1cc(C(=O)OCC(=O)Nc2ccc(C)c(Cl)c2)c(=O)c2ccc(C)nc21	x	-1	0	x	x
COc1ccccc1Cn1c(-c2ccccc2OC)nc2ccccc21	22	10	1	-10	-2
Cc1ccc(C(=O)Nc2c(C(=O)N3CCOCC3)cnn2-c2ccccc2)cc1	-31	33*	-1	-8	-3
CCn1c(C(=O)N2CCC(C(=O)NCCc3ccc(OC)cc3OC)CC2)cc2sccc21	x	10	-1	x	x
O=C(Nc1cc(=O)c2ccccc2o1)N1CCOCC1	-2	31*	1	-9	-1
CCOC(=O)c1ccc(NC(=O)N2CCN(Cc3ccccc3)CC2)cc1	44*	0	-1	-8	8
CCOc1ccc(C(=O)CSc2nnc3cc(C)c4ccccc4n23)cc1	x	0	1	x	x
Cn1c(=O)[nH]c(=O)c2c1nc(N1CCOCC1)n2CCSc1nnnn1-c1ccccc1	37*	-7	0	-7	6
CCOC(=O)C1CCN(CC(=O)Nc2c(C(=O)OC)[nH]c3ccc(Cl)cc23)CC1	-12	x	0	10	8
CC(C)CCOC(=O)C1C2C=CC3(CN(Cc4cccs4)C(=O)C13)O2 (configuration not stated)	33*	0	-1	-2	2
O=C(C1CCN(c2nnc(-n3cccc3)s2)CC1)N1CCN(Cc2ccc3c(c2)OCO3)CC1	32*	-20	71*	-4	4
CC(=O)c1cccc(NC(=O)N[C@@H](CC(C)C)C(=O)O)c1	33*	6	1	-12	-2
O=C(Nc1nc2cc3c(cc2s1)OCCO3)c1ccc([N+](=O)[O-])o1	37*	11	1	7	1
CC(C)[C@H](NC(=O)c1ccc(Br)cc1)C(=O)NC1CCCCC1	-14	13	0	1	5
SMILES	D2 antag	D2 PAM-1	D2 ag-1	D2 PAM-2	D2 ag-2
O=C(CN1CCN(c2ccccn2)CC1)Nc1ccccc1C(=O)Nc1ccccc1	-6	9	1	12	2
O=C(Nc1ccccc1)c1ccc(-c2ccccc2Cl)o1	4	-5	-1	-15	6
Cc1ccc(-c2nc3n(n2)C(c2ccccc2C)C=C(c2ccc(Cl)cc2)N3)cc1 (configuration not stated)	x	-1	0	x	x
O=C(NNC(=O)c1ccc(F)cc1F)c1ccc2c(c1)OCO2	37*	-3	3	4	-2
Cc1cc(N2CCCC2)ccc1/C=C1/C(=O)N(C)C(=S)N1C	59*	-3	8	-6	-4
O=C(CSCc1ccc([N+](=O)[O-])cc1)NN=C1CCCCCC1	-3	35*	-1	19	-1
CCC(=O)N1CCN=C1SCc1ccc(Cl)cc1	5	30*	0	-9	-1
CCNC(=O)C1(C)CCN(Cc2ccc(-c3ccccc3)cc2)C1 (configuration not stated)	x	x	x	-10	3
CCCc1nc2ccc(NC(=O)NCCC(=O)OCC)cc2c(=O)n1Cc1cccc(Cl)c1	-16	4	0	3	0
CCOC(=O)C1CCCN(c2oc(-c3ccc(F)cc3)nc2C#N)C1 (configuration not stated)	35*	2	1	6	-3
CC1(C)Cc2c(c(N3CCOCC3)nc3sc(C(N)=O)c(N)c23)CO1	-9	10	0	0	-4
C=CCN1C(=O)C(CC(=O)O)SC1=Nc1cccc([N+](=O)[O-])c1 (configuration not stated)	-14	10	0	-8	-4
COc1ccc(Cl)cc1NC(=O)CN(C)C(=O)CCC(=O)c1cc(C)sc1C	62*	-21	0	-13	-6
COc1ccccc1CN1CC(C(=O)NCc2cccc(Cl)c2)CCC1=O (configuration not stated)	36*	-10	0	-6	-3
O=C(CSCC(=O)NC1CC1)Nc1ccc2ccccc2c1	35*	-21	1	-29	0
Cc1ccc(NC(=O)c2cc(S(=O)(=O)N3CCOCC3)c(Cl)cc2Cl)cc1	x	-3	x	x	x
COc1ccc(-c2cc(C(F)(F)F)n3nc(C(=O)Nc4sc5c(c4C#N)CCC(C)C5)cc3n2)cc1OC (configuration not stated)	x	1	1	x	x
Cc1ccc(-c2nc3ccccc3c(=O)n2O)cc1	-11	22	0	1	-5
Cc1cccc(C)c1NC(=O)c1cc(S(=O)(=O)N2CCC3(CC2)OCCO3)ccc1F	x	x	x	-15	-1
COc1ccc(C(C)=O)c(OC(=O)c2ccco2)c1	19	39*	1	2	-10
O=C(Nc1ccccc1N1CCOCC1)c1cccc(NS(=O)(=O)c2ccc(F)c(F)c2)c1	48*	-18	-1	3	12
CCOC(=O)C1(CCc2ccccc2)CCN(Cc2ccc(OC)cc2)CC1	20	-18	1	-12	-5
Cc1cc(-c2nn(-c3ccccc3F)cc2CN2CCC(C(N)=O)CC2)c(C)s1	-1	-19	0	-27	-3
CCOc1ccc(C(C)NC(=S)NC2CCCCC2)cc1OCC (configuration not stated)	41*	-6	-1	-12	-4
Cn1c(=O)c2sccc2n2c(CCCC(=O)NCc3ccc(F)cc3)nnc12	-12	33*	2	-8	-1
CC(=O)OCCn1c2nc(=O)[nH]c(=O)c-2nc2cc(C)c(C)cc21	29	9	112*	-3	-2
Cc1nc2c(C#N)c(C)[nH]n2c(=O)c1Cc1ccccc1	17	0	0	-11	0
CC1CCCC(C)N1C(=S)NCc1ccco1 (configuration not stated)	30*	12	0	-6	1
CCC1ON(C(C)C)C2c3nc4ccccc4n3CC12 (configuration not stated)	32*	7	0	-5	-1
C[C@@H]1CN([C@@H](C)CO)C(=O)CCCn2cc(nn2)CO[C@H]1CN(C)S(=O)(=O)c1ccc2c(c1)OCCCO2	x	x	x	x	-3

Screens deposited in PubChem by National Center for Advancing Translational Sciences (NCATS).
